Laboratory results: PubChem BioAssay AID1508600 (Functional Genomics Laboratory (NCATS/FGL), 2020)
About 3,700 (7%) of roughly 53,000 sequences were called active.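 How the source made its calls: active means gene knockdowns whose robust z-score for IL-1 alpha signal is at least 2 or at most -2, so actives lie on both sides; inactive means the rest.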 This excerpt belongs to a sample that is enriched for actives.

Experiment: Components of the Cytosolic LPS Sensing Pathway: Gene Identification via Genome-wide siRNA Screen;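 further: robust z of the log signal after scaling to non-targeting control siRNA wells of the plate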
Conditions: RAW264.7 macrophages, IL-1a HTRF, actives lie on both sides, screened at 100 nM (by protocol), cells primed 5 h with Pam3CSK4 first
Method in brief: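 RAW264.7; siRNA 100 nM final, RNAiMAX, 48h 37 degrees C; Pam3CSK4 5 h; LipidA + TransIT-TKO 24 h; IL-1a HTRF; CellTiter-Glo viability; robust z vs negative-control median.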

z-score, active:
GGAGAAAACUUAGAUUACCTT against Ppil4 2.15
CCUGUGAAUUCAUCGUUCATT against Vps26c 2.34
CCAUCUUGACACCCAAACUTT against Olfr170 -3.09
GGUUAUUAUGACCAAGAAATT against Sf3b1 -2.71
GGACUGGUUCUUCAGAUCCTT against Depp1 3.31

z-score, inactive:
CCAGAGUUCUGGGAUUCCATT against Cyp2c66 -0.948
CCUGCCUAGAUGUUUCAGCTT against Ifna13 -0.196
GCUAUGACAGUUAUGCUACTT against Cirbp 0.874
GGAAGAGGACACAUUAGGCTT against Gtsf1l 0.11
GCCUUGGACAAAAACACUATT against Ryk -0.917
GGUGGAAGGCUUUUUCUACTT against Olfr1104 1.63
UAAAAAUGAGCCGGGCAAUTT against Ms4a5 1.42
GGAUCCAGAAGAGCAUCUCTT against Sap30 -0.33
GGCAAUGGCACUGAAGUCATT against Olfr994 -0.0376
GUAUCCUUCACAACUGUCUTT against Olfr786 -1.66
GCUAAACCCAAAAACACAATT against Sim2 1.04
GGUGGAGUUCGUGUUGAGCTT against Slc6a11 -0.527
GGCUACACUCUGACAGCACTT against Znhit2 -0.666
GGGUAGGUAUCAAAAUAAUTT against 6030452D12Rik 0.172
GGAAGAACCCUGCUACAUCTT against Mrpl37 0.764
GGCCAUAUUAAGUAUGGAGTT against Fam118a -0.34
CCGAUUUAACUGAAUUUGCTT against Acaa2 0.342
GUCAGUAUGGAGCGAUGGGTT against Zmiz2 0.695
GGUGUCUUUUUUUACAAGATT against Tnfsf11 0.233
GGAUGAGGAUGGCUAUAAGTT against Zc3h10 0.585
GGCCGUACUAGAUUUUCUUTT against Olfr695 1.35
GGCCUGGUGCUACUUCUCATT against Fam160a2 -0.0704
GGCCUGUAUUCUGCUCUGUTT against Olfr341 0.0576
GCUGUUUUGUCUCCAGCCCTT against Zbtb20 -0.118
CGAUACAGGACCGAAGGAGTT against Fhad1 -0.196
